CYP2C9 inh: human CYP2C9 inhibition. P11712. CYP2C9 Supersomes, luciferin-H conversion, luminescence. inhibition, % at 5 µM. actives 20% (n = 96,000). AID 777;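 active means blocking of liver enzyme CYP2C9 beyond about 50% at 5 µM, limit read from the data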
CYP2C19 activ: increases human CYP2C19 enzyme activity; P33261; 96,000 tested, under 10 active; activation factor at 5 µM; recombinant CYP2C19, luciferin-H EGE luminescence; hits give high values; 0 = fully inhibited enzyme, 1 = untreated enzyme;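 active means activation factor of at least 2 at 5 µM in the primary screen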
Target sequence (P33261 whole entry, looked up): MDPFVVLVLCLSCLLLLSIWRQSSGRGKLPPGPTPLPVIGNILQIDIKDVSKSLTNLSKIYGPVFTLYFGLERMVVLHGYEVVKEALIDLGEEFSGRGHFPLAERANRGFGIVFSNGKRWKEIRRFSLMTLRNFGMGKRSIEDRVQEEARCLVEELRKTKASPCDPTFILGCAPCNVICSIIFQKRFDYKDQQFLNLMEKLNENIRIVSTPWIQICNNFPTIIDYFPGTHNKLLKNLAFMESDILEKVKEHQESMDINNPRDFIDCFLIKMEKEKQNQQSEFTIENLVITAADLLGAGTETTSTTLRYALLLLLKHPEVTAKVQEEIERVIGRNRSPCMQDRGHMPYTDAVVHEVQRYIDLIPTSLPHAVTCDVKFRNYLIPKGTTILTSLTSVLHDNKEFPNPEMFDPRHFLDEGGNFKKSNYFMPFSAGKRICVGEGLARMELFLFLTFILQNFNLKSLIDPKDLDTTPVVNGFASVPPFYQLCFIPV
PostGolgi yeast: growth inhibition of a yeast mutant, post-Golgi transport screen; post-Golgi transport phenotypic cell assay; inhibition, % at 10 µM; actives 0.9% (n = 98,000); AID 739;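 further: yeast cells grown in 1536-well plates; yeast grown about 18 h at 30C before absorbance read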
PostGolgi ctrl: growth of the yeast control strain, post-Golgi counter-screen | AID 738 | efflux-deficient yeast background strain, growth absorbance A615, 16 h | inhibition, % at 10 µM | actives 5% (n = 98,000)
CYP2C9 act: activators of human CYP2C9; P11712; activation factor at 5 µM; recombinant CYP2C9, luciferin-H conversion, luminescence; hits give high values; factor 1 = untreated enzyme, 0 = blocked; actives 1.4% (n = 96,000);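 active means activation factor of 2 or more for CYP2C9 at a 5 µM dose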
CYP2C19 inh: human CYP2C19 inhibition. P33261. CYP2C19 Supersomes, luciferin-H EGE luminescence, 30 min. inhibition, % at 5 µM. actives 21% (n = 96,000);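 active means CYP2C19 inhibition above a set limit at 5 µM in the primary screen, cut at about 50% in these data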
Hits are given with their value; i = inactive; nt = no result shown. A selection: hits, their analogues and other compounds. The true share with any hit is near 32%. Unless noted, no stated cut-off is given here; in the data, active means inhibition above about 30%; inactive means the rest.

SMILES | CYP2C9 inh | CYP2C19 activ | PostGolgi yeast | PostGolgi ctrl | CYP2C9 act | CYP2C19 inh
O=S(=O)(Nc1ncn[nH]1)c1ccc(Cl)cc1 | i | i | i | i | i | 83
Cc1ccc(C(=O)OCC(=O)Nc2sc3c(c2C#N)CCCCC3)cc1NC(=O)c1ccco1 | 91.6 | i | i | i | i | 59.5
Cc1nc(CC(=O)O)c(-c2ccccc2)s1 | i | i | i | i | i | i
Cc1cccc(CN2CCN(C(=O)c3ccccc3F)CC2)c1 | 68 | i | i | i | i | 99
Cc1nccn1CCC(=O)O | i | i | i | i | i | i
Fc1ccc(-c2nc3nc4ccccc4nc3n2Cc2ccco2)cc1 | i | i | i | 32 | i | i
COc1ccc(N2CCN(CCCNC(=O)CC3Oc4ccc(C)cc4NC3=O)CC2)cc1 (configuration not stated) | 77 | i | i | i | i | i
CCOc1cc(-c2cc(-c3ccc(N)cc3)nc(N)c2C#N)ccc1O | 89 | i | i | i | i | 70
O=S(=O)(N/N=C1/CC(c2ccccc2)Oc2ccccc21)c1ccc(Br)cc1 (configuration not stated) | 64.7 | i | i | 38.4 | i | i
CCCC(c1nnnn1CCc1ccccc1)N1CCN(C(=O)c2ccco2)CC1 (configuration not stated) | i | i | i | i | i | i
CCCNC(=O)CCn1c(-c2ccc(C)cc2)cc(C(=O)OCC)c1C | 61.8 | i | i | i | i | 66.2
CCOC(=O)CCCCC(=O)NC(CO)C(=O)NC (configuration not stated) | i | i | i | i | i | i
Cc1cc(=O)[nH]c(SCC(=O)Nc2ccc(Br)cn2)n1 | i | i | i | i | i | i
O=C(Nc1cccc(F)c1)C1CCN(C(=O)Cc2ccccc2)CC1 | i | i | i | i | i | i
C=CCNCCCCOc1ccc(C)cc1[N+](=O)[O-] | i | i | i | i | i | i
CCOCCCNC(=S)N1C2CCC1CC(NC(=O)NC13CC4CC(CC(C4)C1)C3)C2 (configuration not stated) | i | i | i | i | i | i
O=C(OCc1nc2ccccc2s1)c1cccc(S(=O)(=O)N2CCOCC2)c1 | 65 | i | i | i | i | 60
COc1ccc(CNC(=O)CN2C(=O)C(C)N(c3ccc(C)cc3)C2=O)cc1 (configuration not stated) | 77.5 | i | i | i | i | 93.9
Cc1cc(C)nc(Nc2nc(C)c3cc4c(cc3n2)OCO4)n1 | i | i | i | 36 | i | i
CC(=O)NC1C(=O)N=C(SCC(=O)NC2CCCCC2)NC1=O (configuration not stated) | i | i | i | i | i | i
CC#CCNCc1ccccc1 | i | i | i | i | i | i
COc1cc(N=c2ssnc2Cl)cc(OC)c1OC | 88.7 | i | i | i | i | i
O=C(CSc1nnc(CNC(=O)c2ccccc2F)o1)Nc1ccc2c(c1)OCCO2 | i | i | i | i | i | i
CC(C)COC(=O)Nc1nnc(SCc2ccccc2F)s1 | i | i | i | i | i | i
Cn1c(SCC(=O)Nc2cccc3ccccc23)nc(O)cc1=O | i | i | i | i | i | i
SMILES | CYP2C9 inh | CYP2C19 activ | PostGolgi yeast | PostGolgi ctrl | CYP2C9 act | CYP2C19 inh
COc1ccc(Nc2nc(N3CCCC3)c3ccccc3n2)cc1 | i | i | i | i | i | i
CCCCn1ccnc1C(=O)c1cccc(S(=O)(=O)N2CC(C)CC(C)C2)c1 (configuration not stated) | 90.2 | i | i | i | i | 79.1
COc1ccc(CCn2c(=N)c(C(=O)N3CCN(C)CC3)cc3c(=O)n4ccccc4nc32)cc1 | i | i | i | i | i | 72
Cc1nn(C)c(C)c1NC(=O)CCSc1nc(-c2ccco2)cc(C(F)(F)F)n1 | 60 | i | i | i | i | i
CC(C)(C)n1nnnc1C(c1cccs1)N1CCCc2ccccc21 (configuration not stated) | i | i | i | i | i | i
COc1ccc(NC(=O)C2CCCN(S(=O)(=O)c3ccc4c(c3)oc(=O)n4C)C2)cc1OC (configuration not stated) | i | i | i | i | i | 55
Cc1ccc(S(=O)(=O)N/N=C/c2ccc(C(=O)O)cc2)cc1 | i | i | i | i | i | i
O=C(Cn1ncc2c1-c1ccccc1OC2)N1CCN(Cc2ccc3c(c2)OCO3)CC1 | 68 | i | i | i | i | i
COc1cc(C(=O)N2CCN(C(=O)Cc3ccccc3)CC2)cc(OC)c1OC | i | i | i | i | i | i
Cc1cccc(C)c1OC(=O)CN(c1ccc(Cl)cc1)S(C)(=O)=O | i | i | i | i | i | i
CCCSc1nc(C)cc(C)c1C(N)=O | i | i | i | i | i | i
Cc1ccc(NC(=O)CSC2=C(C#N)C(c3ccc4c(c3)OCO4)C3=C(CCCC3=O)N2)c(C)c1 (configuration not stated) | 93.4 | i | i | i | i | 87.6
O=C(CCN1C(=O)C2C3C=CC(C3)C2C1=O)Nc1c(F)cccc1F (configuration not stated) | i | i | i | 39 | i | i
COc1ccc2c(c1)c(=O)c(Br)c(C)n2Cc1ccccc1 | i | i | i | i | i | i
CC(C)CC(NS(=O)(=O)c1ccc2c(c1)oc(=O)n2C)C(=O)NCc1cccnc1 (configuration not stated) | i | i | i | i | i | 53.4
Cn1c(=O)c2c(nc(SCCN3CCOCC3)n2Cc2cccc3ccccc23)n(C)c1=O | i | i | i | i | i | i
Cc1cc(C(C)(C)C)oc1C(=O)N(CC(=O)NC1CCCC1)Cc1ccccc1 | i | i | 32 | 53 | i | i
O=C(c1ccc(Br)o1)N1CCN(C/C=C/c2ccccc2)CC1 | 63 | i | i | i | i | 65
CCOC(=O)CSc1ccc2nnc(-c3ccccc3)n2n1 | i | i | i | i | i | i
CCOc1ccccc1-c1cc(-c2ccc(OC)cc2)nc2c1c(=O)n(C)c(=O)n2C | i | i | nt | nt | i | i
CCOC(=O)CSc1nnc(-c2nnc(SCC(=O)OCC)n2CC)n1CC | i | i | i | i | i | i
O=C(NCCN1C(=O)C2C3C=CC(C3)C2C1=O)Nc1cccnc1 (configuration not stated) | i | i | i | i | i | i
COc1cc(C(=O)NCc2ccccn2)ccc1OCc1c(C)noc1C | i | i | i | i | i | i
Cc1ccc(C(C)C)c(OCCCN2CC(C)OC(C)C2)c1 (configuration not stated) | i | i | 83 | i | i | 76
O=C(NC1CCCCC1)N1CCC(n2cnc3ccccc32)CC1 | i | i | i | i | i | i
CC1CCN(C(=S)NC(=O)C2CCCCC2)CC1 | i | i | i | i | i | i
CNc1nc2sc3c(c2c(=O)n1C)CC(C)(C)SC3 | 55.9 | i | i | i | i | 72.9
CCOC(=O)c1c(-c2ccccc2)nnn1-c1nc(OCC)nc(N2CCCCC2)n1 | 59.9 | i | i | i | i | 88.2

Source: PubChem BioAssay (several laboratories)
